# Compound activity (PubChem BioAssay)
# Only some compounds are listed: those with a hit (about 1.7% of all), similar ones and a draw of the others.
# GLP-1R inv ag = qHTS of GLP-1 Receptor Inverse Agonists (Inhibition Mode); HEK293 GLP-1R CRE-luciferase, luminescence, 24 h; GLP-1R form is constitutively active; AID 624417, 2012; Potency, µM (highest dose often 38.3 µM), for the others: at the highest dose activity change, negative = inhibition, usual class: inhibitors; Glucagon-like peptide 1 receptor (Homo sapiens), P43220; actives 1.6% (n = 410,000); also: % is scaled to controls: 0 for no effect and ±100 for the full control effect; nearly all actives have a fitted effect of over 55% in size
#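 Readout was luciferase luminescence, measured 12 min after detection reagent at room temperature. Beforehand, GLP-1R reporter HEK293 cells had sat 12 h, then received compounds for 24 hr at 37 deg C.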
# GLP1R ag = qHTS of GLP-1 Receptor Agonists; Glucagon-like peptide 1 receptor (Homo sapiens), P43220; HEK293 GLP-1R CRE-luciferase, luminescence, 4-6 h; cells express a hypersensitive GLP-1R form; Potency, µM (series often up to 45.6 µM), inactives show top-dose activation, hits mostly activators; actives 0.007% (n = 380,000); AID 624172, 2012; also: % of control where 0% means no effect
# GLP1R cytotox = qHTS of GLP-1 Receptor Inverse Agonists: Cytotox Screen. HEK293 cAMP-luciferase reporter cells, luminescence, 24 h. Potency, µM (doses to about 38.3 µM), inactives show top-dose activity change, negative = inhibition, actives largely listed as inhibitors. actives 0.13% (n = 410,000);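 also: loss of luciferase light is scored as toxicity; % is scaled to controls: 0 for no effect and ±100 for the full control effect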
#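 To flag toxic compounds, the library was rerun on cells for 24 hr at 37 deg C and 5% CO2. Viability-linked luminescence was captured 12 min after adding luciferase detection reagent.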
# PTHR1 agonist = qHTS for PTHR1 Agonists: Primary Screen; Parathyroid hormone/parathyroid hormone-related peptide receptor (Homo sapiens), Q03431; HEK293 GP2 PTHR1 cells, GloSensor cAMP luminescence, 1 h; Potency, µM (doses to about 115 µM), without a hit: at the top dose activation, most hits filed as activators; actives 0.075% (n = 410,000); AID 743266, 2014; also: nearly all actives have a fitted effect of over 55% in size
# Target sequence (Q03431 whole entry, looked up): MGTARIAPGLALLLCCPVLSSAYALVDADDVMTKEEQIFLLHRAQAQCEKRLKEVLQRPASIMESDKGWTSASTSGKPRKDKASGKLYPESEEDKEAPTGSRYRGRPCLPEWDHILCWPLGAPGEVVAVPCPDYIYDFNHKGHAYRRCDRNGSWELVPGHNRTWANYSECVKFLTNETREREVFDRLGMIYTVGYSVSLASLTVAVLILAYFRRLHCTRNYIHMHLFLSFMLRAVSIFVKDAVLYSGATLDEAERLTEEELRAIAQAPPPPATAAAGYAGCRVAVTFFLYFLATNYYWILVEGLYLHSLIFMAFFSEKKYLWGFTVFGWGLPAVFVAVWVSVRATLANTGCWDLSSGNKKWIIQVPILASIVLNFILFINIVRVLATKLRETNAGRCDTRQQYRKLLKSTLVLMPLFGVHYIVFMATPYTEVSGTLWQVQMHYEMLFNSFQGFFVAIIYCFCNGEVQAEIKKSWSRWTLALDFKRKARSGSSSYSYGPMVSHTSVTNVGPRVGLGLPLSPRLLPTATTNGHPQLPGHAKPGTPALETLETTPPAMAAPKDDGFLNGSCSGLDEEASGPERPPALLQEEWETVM
#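 HEK-293-derived GP2 cells expressing PTHR1 and a GloSensor cAMP reporter, 3,000/well, plated overnight, given luciferin plus IBMX (each 0.5 mM as added) for 1 h at 37 °C, then compound for 1 h at 37 °C. Luminescence was read after 15 min at room temperature.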
# * hit, by the source's call; i = inactive; ? = inconclusive; / = not tested or not shown; [ ] = remark or other dose. Calls follow the shape of the dose curve; as a rule, active = well fitted curve in the direction sought with a large enough effect; inconclusive = small, poorly fitted or top-dose-only effect, or another doubt; inactive = no such curve, though single readings can be large; an effect the other way counts as inactive or inconclusive. Potency is read from the fitted curve at half-maximal effect.
SMILES,GLP-1R inv ag,GLP1R ag,GLP1R cytotox,PTHR1 agonist
Fc1ccc(N2CCN(c3ncnc4c3nc3n4CCCC3)CC2)cc1,-7%,0%,-12%,-16%
OC(c1cc(C(F)(F)F)nc2c(C(F)(F)F)cccc12)C1CCCCN1 (stereo unspecified),?,-24%,-4%,-60%
CCO[C@@H]1OC(C(=O)N2CCCCCCC2)=C[C@H](c2ccc(C(F)(F)F)cc2)[C@H]1CCCO,10µM*,20%,1%,-5%
Cc1ccnc2c1ccc1cccnc12,?,4%,1.6µM*,-24%
COc1ccc(/C=C\c2onc(C)c2S(=O)(=O)N2CCC(C(=O)Nc3cccc(Cl)c3)CC2)cc1,-17%,/,0%,i
O=C(NCc1ccco1)C(c1cccs1)N(C(=O)C1COc2ccccc2O1)c1cccc(O)c1 (stereo unspecified),11µM*,-21%,-18%,-4%[57.5 µM]
Cc1ccc(NS(=O)(=O)c2cc([N+](=O)[O-])ccc2NNC(=S)Nc2cc(C)ccc2C)c(C)c1,?,-20%,11µM*,-22%
Cc1scc(CN2CCN(c3ccccc3F)CC2)c1C,?,/,2%,-34%
O=[N+]([O-])c1cc(C(F)(F)F)cc([N+](=O)[O-])c1NCCNC(=S)Nc1ccc(Cl)c(Cl)c1,8.9µM*,-1%,?,-33%
CC(Cc1cccs1)NC(=O)Nc1ccc(F)cc1 (stereo unspecified),?,12%,1%,i
Cc1cc(C)c(S(=O)(=O)N2CCN(C(=O)C3COc4ccccc4O3)CC2)c(C)c1 (stereo unspecified),10µM*,8%,-2%,-17%
O=C(c1ccco1)N1CCN(C(=O)C2CCCc3c2[nH]c2ccc(Cl)cc32)CC1 (stereo unspecified),5µM*,0%,-3%,-4%[57.5 µM]
CCc1ccc2nc(N(CCN(C)C)C(=O)c3ccc4ccccc4c3)sc2c1,13µM*,-1%,8%,i
CCc1nnc2c3ccccc3nc(Nc3ccc(F)c(Cl)c3)n12,19%,/,0%,-23%
O=C(O)c1sccc1SCc1ccc(Cl)c(Cl)c1,0%,8%,3%,-1%[57.5 µM]
Cc1ccc(C(=O)Nc2cccc(C(F)(F)F)c2)cc1NC(=O)c1c[nH]c2cc(C(F)(F)F)ccc2c1=O,0%,2%,-15%,i
O=C(Nc1ccccc1Cl)C1C2CCC3C(CCC21)C3(Cl)Cl (stereo unspecified),10%,7%,2%,-8%
CN(c1nc2c(c(=O)n(C)c(=O)n2C)n1CC(=O)c1ccccc1)C1CCCCC1,7.9µM*,18%,-25%,-4%
CC1CCCN(C(=O)c2cc3ccc4cccnc4c3[nH]2)C1 (stereo unspecified),6.3µM*,/,-2%,-93%
Cc1ccc(C)c(-c2csc(-c3c(N)c(C(=O)c4ccc5c(c4)OCO5)n4ccccc34)n2)c1,13%,/,13%,i
COc1ccc(N2CCN(C(=O)Cn3c(-c4cccs4)cc4ccccc43)CC2)cc1,-6%,/,-3%,?
CC(=O)Nc1ccc(-c2ccnc3c2CC(C(=O)NCc2cccc(Cl)c2)O3)cc1 (stereo unspecified),3.5µM*,?,?,i
COc1cccc(C(c2ccccc2)N2C3CCC2CN(S(=O)(=O)c2ccc(F)cc2)CC3)c1 (stereo unspecified),3.5µM*,-20%,2%,i
N#Cc1ccccc1N/C=C/C(=O)c1ccc(Cl)cc1,6.3µM*,11%,-1%,-21%
COc1ccccc1C(c1nnnn1CCc1ccccc1)N1CCCCCC1 (stereo unspecified),11µM*,3%,-18%,-35%
SMILES,GLP-1R inv ag,GLP1R ag,GLP1R cytotox,PTHR1 agonist
Cc1cccc(NC(=O)N2CC(=O)Nc3sc4c(c3C2c2ccccc2)CCCC4)c1C (stereo unspecified),?,/,-3%,-3%
CCOC(=O)Nc1ccc2c(c1)N(C(=O)CN1CCN(C)CC1)c1ccccc1S2,?,5%,?,i
CCOC(=O)c1c(C)c(C(=O)Nc2ccc3c(c2)OCO3)c(C)n1C,0%,8%,-17%,i
COc1ccccc1-c1nnc2n(CCc3ccccc3)c(=O)c3ccccc3n12,6%,/,0%,-25%
O=C1C(NS(=O)(=O)c2cccs2)=C(N2CCOCC2)C(=O)c2ccccc21,-21%,4%,-53%,-11%
Cc1cccc(-c2ocnc2C(=O)Nc2ccccc2NC(=O)c2ccccn2)c1,0.5µM*,14%,?,-13%
OC(COc1ccc2c(c1)OCO2)CN1CCCCC1 (stereo unspecified),19%,-3%,-11%,-19%
CCOc1ccc(CCNC(=O)Nc2cccc(OC)c2)cc1OCC,11µM*,-3%,-18%,13%
CC(NS(=O)(=O)OCC(Cl)(Cl)Cl)c1ccc(C(C)(C)C)cc1 (stereo unspecified),5.6µM*,-7%,?,-79%
COc1ccccc1NC(=O)C1=C(C)Nc2nc(SCc3ccccc3)nn2C1c1ccccn1 (stereo unspecified),16%,1%,-5%,i
Cc1ccc(OCc2nc3ccccc3n2Cc2ccccc2Cl)cc1,13µM*,-5%,-3%,i
COc1ccc(S(=O)(=O)N2CCCc3ccccc32)cc1[N+](=O)[O-],11µM*,22%,-13%,-10%
CC(=O)c1ccc(NC(=O)C2CCC(CNS(=O)(=O)c3ccc4c(c3)CCCC(=O)N4)CC2)cc1 (stereo unspecified),16%,/,-4%,-19%
CCN(C(=O)c1ccc(C)c(Br)c1)c1ccccc1,10µM*,10%,1%,i
Cc1ccc(C(=O)C2CCN(C(=O)c3ccc(C)cc3)CC2)cc1,8.9µM*,-7%,0%,-67%
COc1ccc(Cl)cc1NC(=O)CN(C)C(=O)c1ccc(C)s1,5.6µM*,15%,-9%,i
COc1cccc(C(=O)O/N=C(\N)c2ccccn2)c1OC,7.9µM*,-10%,10%,-41%
CC(C(=O)Nc1ccc(C#N)cc1)N(C)CC(=O)Nc1ccccc1Br (stereo unspecified),11µM*,2%,-5%,-8%
Cc1ccc(C(=O)N2CCC(C(=O)c3ccc(F)cc3)CC2)cc1,?,-1%,0%,i
Cc1ccc(S(=O)(=O)Nc2ccccc2C(=O)Nc2nc(-c3ccc(F)cc3)cs2)cc1,3.2µM*,-18%,?,-36%
Cc1cccc(Nc2nc(N)nc(CCl)n2)c1C,5µM*,31%,-26%,i
CCSc1nc2ccccc2n1Cc1cccc([N+](=O)[O-])c1,11µM*,20%,3%,-23%[57.5 µM]
CCOC(=O)C1=C(C)N=c2s/c(=C\c3ccc(C(=O)O)cc3)c(=O)n2C1c1ccc(OC)cc1OC (stereo unspecified),11%,-5%,?,-12%
COc1ccccc1C(=O)NCCSCc1c(F)cccc1Cl,?,14%,3%,-23%
CCCCCCOc1ccc(/C(C)=N/NC2=NCCN2)cc1[N+](=O)[O-],?,17%,?,i
